# Laboratory results reported in PubChem BioAssay (NCI).
# This is part of a sample that, as a whole, favours compounds with a hit. Of some 79,000 tested, about 15% had one in any assay. Unmarked numbers belong to inactive results. Activity calls are given as the source filed them. Rule as the data show it: active = growth inhibition above about 70%; inactive = the rest.
# Legend:
# [1] = NCI Yeast Anticancer Drug Screen. Data for the rad50 strain (AID 155);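 also: 0% = growth of vehicle-only cultures of the same strain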; settings: S. cerevisiae rad50 strain growth inhibition; at 50.0 µM; hits give high values
# Outline: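 Genetically altered yeast (DNA repair pathway); compound treatment; growth inhibition vs vehicle ctrl.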
# [2] = NCI Yeast Anticancer Drug Screen. Data for the mec2-1 strain (AID 157); settings: S. cerevisiae mec2-1 strain, at 50.0 µM, hits give high values
# Outline: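 Growth inhibition is read against vehicle-treated controls after compound exposure of the mec2-1 yeast strain, which is defective in DNA damage repair or cell cycle control.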
# [3] = NCI Yeast Anticancer Drug Screen. Data for the sgs1 mgt1 strain (AID 161);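 also: 0% = growth of cultures given vehicle only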; settings: S. cerevisiae sgs1 mgt1 strain, at 50.0 µM, hits give high values
# Outline: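 Growth of a repair-deficient yeast mutant was monitored after compound treatment and expressed as inhibition relative to vehicle-treated cultures.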
# [4] = NCI Yeast Anticancer Drug Screen. Data for the cln2 rad14 strain (AID 165);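 also: 0% = growth equal to vehicle treated cultures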; settings: S. cerevisiae cln2 rad14 strain, at 50.0 µM, hits give high values
# Outline: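 Growth inhibition, relative to vehicle-treated controls, is the read-out. The test organism is a yeast strain with defined genetic alterations, cln2 rad14.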
# [5] = NCI Yeast Anticancer Drug Screen. Data for the bub3 strain (AID 167); settings: S. cerevisiae bub3 mutant strain, at 50.0 µM, hits give high values
# Outline: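 Yeast carrying a defined mutation is treated with each compound, and growth is compared with that of vehicle-exposed cells to give inhibition.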
# [6] = NCI Yeast Anticancer Drug Screen. Data for the mlh1 rad18 strain (AID 175); settings: S. cerevisiae mlh1 rad18 strain growth inhibition; at 50.0 µM; hits give high values
# Outline: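 Cells of a genetically altered yeast strain, deficient in DNA damage repair, were treated with compound. Their growth was then compared with that of vehicle-treated cultures to give inhibition.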
Compound,growth inhibition [1],growth inhibition [2],growth inhibition [3],growth inhibition [4],growth inhibition [5],growth inhibition [6]
O=NN(CCCl)C(=O)NC1c2cc(Cl)ccc2-c2c(Cl)cc(Cl)cc21 (stereo not given),84.3% (active),59.3%,73.7% (active),48.5%,22.8%,86.5% (active)
O=C(OC1(c2nccc3ccccc23)CCCN(Cc2ccccc2)C1)c1ccccc1 (stereo not given),28.9%,11.8%,15.9%,14.2%,-1.4%,24.1%
COc1ccc(NC(=O)C(Br)C(Br)c2ccccc2)c(Cl)c1 (stereo not given),96.8% (active),97.2% (active),97.2% (active),97.3% (active),97% (active),97.2% (active)
CO[C@@]12C[C@@H](C)[C@]34O[C@H]3C[C@]3(C)O[C@]43CC1=C(C)C(=O)O2,10.2%,1.2%,23.6%,7.5%,28.4%,-64%
CCCCCCCSCC1OC(n2cnc3c(N)ncnc32)C(O)C1O (stereo not given),3.35%,11.1%,11.4%,5.5%,3.1%,9.3%
O=C1CCC(N2C(=O)C3C4CCC(O4)C3C2=O)C(=O)O1 (stereo not given),12.9%,3%,13.9%,13.8%,13.8%,7.85%
COCC(O)CC#N (stereo not given),14.1%,4%,-3.65%,7.65%,9.65%,3.9%
CN(C)CC1CCCCC1O (stereo not given),-4.75%,-5.85%,-5.3%,25.1%,1.95%,-7.35%
C/C(=N/NC(N)=O)c1cn[nH]c1C,-27.6%,-14.8%,3.7%,-66%,11.9%,11.8%
CC12CCC(=O)C=C1CCC1C2CCC2(C)C1CCC2(O)C(=O)Cn1c(=O)[nH]cc(F)c1=O (stereo not given),-0.8%,-1.2%,5.75%,10.8%,-1.2%,11.4%
NCCCCC(N)C(=O)NCCNc1ccc(NCCNC(=O)C(N)CCCCN)c2c1C(=O)c1ccccc1C2=O (stereo not given),11.5%,7.4%,1.45%,-4.85%,-21.5%,-19.1%
C[Si](C)(/C(=C/COCc1ccccc1)CCOC1CCCCO1)c1ccccc1 (stereo not given),-5.4%,-6.95%,-17.1%,-10.9%,0.6%,-27.4%
O=[N+]([O-])c1ccc(/C=N\N=C\c2ccco2)cc1,1.85%,16.8%,-4.35%,-50.1%,-9.9%,4.95%
C=CCSc1ncnc2c1c(C#N)cn2C1OC(CO)C(O)C1O (stereo not given),22%,-21.2%,-16.9%,17.5%,7.25%,28.4%
CCOC(OC(C)=O)[C@@H]1C=C[C@H](C)N(c2ccc([N+](=O)[O-])cc2)O1 (stereo not given in full),25.4%,13.9%,39.5%,18.1%,42.6%,32.8%
COc1ccc(NC(=O)/C(Cc2nc3ccccc3[nH]c2=O)=N\O)c(OC)c1,-1.85%,-9.4%,-5.1%,0.7%,-4.85%,-13.7%
Nc1nc(N)nc(-c2cc(Br)c(N)c(Br)c2)n1,-2.55%,-7.45%,0.95%,34.6%,3.3%,-8.25%
CC(C)C1CC(C)(C)C2CC3OC(C(C)C)CC(C)(C)C3CC2O1 (stereo not given),-12.1%,-3%,2.75%,-2.65%,-10.3%,1.35%
NNC(=O)c1ccc[n+](CCc2ccccc2)c1,-1.25%,-8.55%,-34%,-34%,-30.4%,-5.5%
NC(=O)ON=C1CCN(Cc2ccccc2)CC1,30.4%,15.4%,10.7%,18.9%,10.2%,21.4%

Compound,growth inhibition [1],growth inhibition [2],growth inhibition [3],growth inhibition [4],growth inhibition [5],growth inhibition [6]
CCOC(=O)C(C)NCc1ccccc1 (stereo not given),2.15%,0.1%,-1.4%,-39.6%,0.95%,-3.25%
COc1ccc(/C=C/C(=O)C(C)(C)CN(C)CCN(C)C)cc1,-36%,-7.25%,-23.9%,-7.65%,-5.25%,-8.45%
O=c1nc(N2CCSCC2)ccn1C1OC(CO)C(O)C1O (stereo not given),-6.5%,-6.7%,-8.45%,-5.75%,-3.5%,-2.25%
C[N+]1(C)CC2CCC1C2 (stereo not given),1.1%,16.1%,17.6%,-27.8%,-9.05%,-7.1%
COC(=O)C(Cc1c[nH]c2ccccc12)NP(=O)(O)OCC1OC(n2cc(Br)c(=O)[nH]c2=O)CC1O (stereo not given),-34.8%,-15.4%,-9.25%,-12%,-16.3%,-10.1%
O=C(O)c1cc2ccccc2c(N=Nc2cc(C(F)(F)F)ccc2Cl)c1O,-12.2%,-9.65%,-4.05%,5.4%,-6.3%,-13.1%
Cc1c(O)c([N+](=O)[O-])cc2c1OCOC2,3.8%,11.6%,-3.15%,-9.4%,-17.5%,0%
O=C(O)C(Cc1ccccc1)NS(=O)(=O)Cc1ccccc1 (stereo not given),-14.1%,-8.45%,-4.5%,-4.9%,-8.2%,-2.15%
O=c1c2cccnc2ncn1CCN1CCCC1,5.25%,-11.6%,-3.5%,8.4%,-1.8%,21.1%
CCOC(=O)c1nc2ccc(C(F)(F)F)cc2nc1Nc1cc(OC)c(OC)c(OC)c1,-33.4%,-17.4%,-30.8%,2.85%,-13.6%,-11.1%
Cc1cc2nnnn2c2ccccc12,-30.1%,-20.6%,-17.1%,-2.35%,-6.8%,-19.8%
C/C(CC(=O)Nc1ccc(Cc2ccc(Cl)cc2)cc1)=N/Nc1ccc([N+](=O)[O-])cc1[N+](=O)[O-],28.1%,-0.25%,31.4%,-1.15%,-8.55%,22.6%
CCc1ccccc1Cc1ccccc1,1.8%,-4.75%,-0.2%,4.65%,-1.55%,10.7%
c1ccc(O[Si](Oc2ccccc2)(Oc2ccccc2)Oc2ccccc2)cc1,5.65%,-18.7%,5.5%,5.1%,-7.3%,6.05%
OC(c1ccoc1)c1cc2ccccc2s1 (stereo not given),65%,23.2%,52.5%,22.2%,21.6%,36.7%
CCCn1cc2c(=O)[nH]c(SC)nc2n1,-4.95%,-20.8%,-1.35%,-13.1%,-12.7%,10.8%
CCc1ccccc1NC(=O)CC1NC(=O)CS1 (stereo not given),-8.95%,-9.3%,4.4%,9.9%,-30.4%,-21.4%
CNC(=S)/C(C(C)=O)=C(\C)Nc1ccccc1,-0.95%,-5.55%,-8.05%,-32.1%,-14.6%,15.2%
Fc1ccc(F)c(C(Nc2nncs2)Nc2nncs2)c1,7.3%,-8.75%,7.75%,2.4%,8.45%,7.85%
SC1c2ccccc2-c2ccccc21,30.1%,2.75%,7.5%,7.25%,-30.2%,1.7%
